Test: sensitizers of A549 cells to miR-34 induction, primary screen, imaging, A549 dox-inducible miR-34, nuclei and caspase counts (AID 1347080); further: test concentration not given here
Details: A549 miR-34 inducible, Hoechst nuclei count, 48 h; measured here: total cells without miR-34 induction

Row | SMILES | cell count
1 | CCCCC/C=C\C/C=C\C/C=C\C/C=C\CCCC(=O)NC[C@]1(C)CCC[C@]2(C)c3ccc(C(C)C)cc3CC[C@@H]12 | 5580
2 | CCCCC[C@H](O)/C=C/[C@@H]1[C@@H](CCCCC(CC(=O)O)OC)[C@@H](O)C[C@H]1O (stereo not given in full) | 6470
3 | CCCCC(C)(C)[C@H](O)/C=C/[C@H]1C=CC(=O)[C@@H]1C/C=C\CCCC(=O)O | 6200
4 | CCCCCCCCCCCCCCCCC/C=C\C(=O)O | 5930
5 | CCCOCCCCCCCCCC(=O)O | 6040
6 | CC(=O)O[C@@]12CO[C@@H]1C[C@H](O)[C@@]1(C)C(=O)[C@H](OC(=O)O)C3=C(C)[C@@H](OC(=O)[C@H](O)[C@@H](NC(=O)c4ccccc4)c4ccccc4)C[C@@](O)([C@@H](OC(=O)c4ccccc4)C12)C3(C)C (stereo not given in full) | 1180
7 | CCCCCC/C=C\CCCC(=O)CC(=O)N[C@H]1CCOC1=O | 5940
8 | C[C@@H]1CC[C@H]2[C@@H](C)C(O)O[C@@H]3OC4(C)CC[C@@H]1[C@]32OO4 (stereo not given in full) | 4440
9 | COc1ccc(/C=C/c2cc(Cl)cc(Cl)c2)cc1 | 5220
10 | CCCCC[C@H](O)/C=C/[C@H]1C(=O)C[C@H](O)[C@@H]1C/C=C\CCCC(=O)OCC(O)CO (stereo not given in full) | 5740
11 | CCCCC/C=C\CCCCCCCCCCCCC(=O)O | 5540
12 | CCCCC/C=C\C=C1\C(=O)CC[C@@H]1C/C=C\CCCC(=O)O | 6000
13 | CCCCCCCCCCCCC/C=C/[C@@H](O)[C@H](CO)NC(=O)CCCCC | 5910
14 | CCCCCC(=O)OC[C@H](CO)OC(=O)CCCCC | 5590
15 | CCCCCCCC/C=C\CCCCCCCCCCCC(=O)O | 5990

— PubChem BioAssay
